Screening results as filed in PubChem.
Rows were chosen to be rich in hits. Some 27% of all compounds tested hit in one or more screens of this group.
CYP2C9 inh: blockers of cytochrome P450 2C9 activity – biochemical, luminescence, ADME assay, primary screen. 96,000 tested, 20% active. P11712. inhibition, % at 5 µM. CYP2C9 Supersomes, luciferin-H conversion;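 active = blocking of liver enzyme CYP2C9 beyond about 50% at 5 µM, limit read from the data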
CYP2C9 activ: human CYP2C9 activators, primary screen, biochemical, luminescence; Cytochrome P450 2C9 (Homo sapiens), P11712; recombinant CYP2C9, luciferin-H conversion; active compounds read high; factor 1 = untreated enzyme, 0 = blocked; activation factor at 5 µM; 96,000 tested, 1.4% active;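 active = activation factor of 2 or more for CYP2C9 at a 5 µM dose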;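 also: 0 = sulfaphenazole-blocked wells and 1 = vehicle-only wells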
Cav32 inh: Cav3.2 calcium influx blockers – cell-based, Fluo-4 calcium fluorescence, FDSS, MLSMR library, primary screen | B-score at 10 µM | 100,000 tested, 4% active | Voltage-dependent T-type calcium channel subunit alpha-1H (Homo sapiens), O95180 | Cav3.2-expressing cells; active compounds read low;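 active = single-dose well whose peak fluorescence ratio is a statistical outlier from its plate by either plate-standardised score or position-corrected B-score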
CYP2C19 activ: human CYP2C19 activators, primary screen, biochemical, luminescence | Cytochrome P450 2C19 (Homo sapiens), P33261 | recombinant CYP2C19, luciferin-H EGE luminescence; active compounds read high; 0 = fully inhibited enzyme, 1 = untreated enzyme | activation factor at 5 µM | 96,000 tested, under 10 active;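 active = activation factor of at least 2 at 5 µM in the primary screen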;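 also: 0 = wells with 2.5 mM tranylcypromine and 1 = vehicle-only wells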
Target sequence (P33261 whole entry, looked up): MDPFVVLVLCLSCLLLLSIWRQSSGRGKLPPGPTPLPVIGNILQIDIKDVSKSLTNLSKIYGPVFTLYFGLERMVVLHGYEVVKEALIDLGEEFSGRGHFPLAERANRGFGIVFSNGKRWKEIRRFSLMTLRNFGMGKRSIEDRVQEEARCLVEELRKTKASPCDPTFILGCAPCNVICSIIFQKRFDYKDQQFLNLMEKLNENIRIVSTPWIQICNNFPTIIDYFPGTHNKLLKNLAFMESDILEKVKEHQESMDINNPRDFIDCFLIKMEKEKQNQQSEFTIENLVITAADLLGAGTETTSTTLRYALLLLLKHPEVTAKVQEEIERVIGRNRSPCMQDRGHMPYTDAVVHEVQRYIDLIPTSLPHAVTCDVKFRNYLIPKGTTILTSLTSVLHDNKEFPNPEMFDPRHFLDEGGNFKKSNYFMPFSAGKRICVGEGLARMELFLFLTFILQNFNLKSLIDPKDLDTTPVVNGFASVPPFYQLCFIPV
CYP2C19 inh: blockers of cytochrome P450 2C19 activity – biochemical, luminescence, ADME assay, primary screen; P33261; CYP2C19 Supersomes, luciferin-H EGE luminescence, 30 min; inhibition, % at 5 µM; 96,000 tested, 21% active;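 active = CYP2C19 inhibition above a set limit at 5 µM in the primary screen, cut at about 50% in these data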;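 also: plate controls were negative control wells for no effect and 2.5 mM tranylcypromine positive control for full effect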
The depositor's hits bear a star; x = no result shown.

SMILES	CYP2C9 inh	CYP2C9 activ	Cav32 inh	CYP2C19 activ	CYP2C19 inh
Cc1ccc2c(c1)C(c1ccccc1)N(C(=O)c1ccc(Br)o1)CC(=O)N2 (configuration not stated)	74*	0.3	x	0.6	42
O/N=C/c1cn(-c2ccccc2)nc1-c1ccc2c(c1)OCCO2	53*	0.5	-0.16	1	0
CN1CCC(=NNC(=O)C(=O)NCc2ccccc2)CC1	-17	1.2	0.72	1.1	-12
O=C1CSC(c2ccccc2F)N1c1cc(Cl)ccc1O (configuration not stated)	-34	1.3	-3.7*	0.2	84*
Cc1c(C(=O)NCC2COc3ccccc3O2)oc2ccc(S(=O)(=O)N3CCOCC3)cc12 (configuration not stated)	56*	0.4	x	0.8	18
O=C(NC(NC1CCS(=O)(=O)C1)C(=O)c1ccccc1)c1ccc(Cl)cc1 (configuration not stated)	4	1	0.68	0.9	13
Cc1nn(-c2ccccc2)c(C)c1C(=O)OCC(=O)c1c(N)n(CC(C)C)c(=O)n(C)c1=O	61*	0.4	-3.8*	0.6	39
Cc1ccc(N2C(=O)CSC2c2ccc3c(c2)OCO3)cc1 (configuration not stated)	69*	0.3	x	0	100*
NC(=O)COc1ccc(NC(=O)OCc2ccccc2)cc1	7	0.9	0.036	0.8	19
C#CCOc1nc(OCC#C)nc(OCC#C)n1	40	0.6	-0.43	0.1	89*
O=C(COC(=O)C(Cc1ccccc1)NC(=O)c1ccco1)NC1CC1 (configuration not stated)	41	0.6	1.6	0.5	49
O=C(c1nnc(Cc2ccc(Cl)cc2)o1)N1CCc2ccccc2C1	x	x	-5.7*	x	x
Cc1cc(C)n2nc[n+](C)c2n1	20	0.8	0.13	1	2
O=C(NNC1=C(C(=O)C(F)(F)F)CCC1)c1cccc(Cl)c1	91*	0.1	-7.6*	0.7	26
O=C(NCc1cccs1)c1ccccc1C(=O)NCc1cccs1	7	0.9	-0.34	0.6	35
COC(=O)Cc1csc(N)n1	-10	1.1	1.5	1.1	-7
COc1ccc(C2CC(=O)Nc3ccccc3S2(=O)=O)cc1OC (configuration not stated)	-4	1	0.76	0.6	40
Cc1c(C(=O)N2CCN(Cc3ccccc3)CC2)sc2ncnc(N3CCOCC3)c12	32	0.7	0.61	0.5	55*
CCOc1ccccc1NC(=O)c1ccccc1N(C)S(C)(=O)=O	-11	1.1	1	0.7	28
O=C(COC(=O)c1ccc(S(=O)(=O)NCc2ccco2)cc1)NCC1CCCCC1	58*	0.4	0.16	0.8	17
O=C(NCc1cccs1)c1csc2c1CCCCC2	-150	2.5*	-0.93	0.7	31
COc1ccc(-n2c(N)c(C(=O)NCc3ccco3)c3nc4ccccc4nc32)c(OC)c1	24	0.8	-1.5	0.7	30
COCCn1c(SCC(=O)Nc2cc(C)cc(C)c2)nnc1C(C)C	21	0.8	0.043	0.4	61*
c1ccc2c(c1)oc1c(NCCCn3ccnc3)ncnc12	92*	0.1	-0.45	0.2	80*
Cn1c(=O)c2c(ncn2CCN(CCO)Cc2ccccc2)n(C)c1=O	-10	1.1	0.45	1.1	-6
SMILES	CYP2C9 inh	CYP2C9 activ	Cav32 inh	CYP2C19 activ	CYP2C19 inh
COc1ccc(-c2nc(-c3ccc(C(=O)O)cc3)no2)cc1	x	x	0.77	x	x
COc1ccccc1NS(=O)(=O)c1ccc(Cl)cc1	30	0.7	-0.078	0	99*
CCCCC1CCC(C(=O)NCc2ccc3c(c2)OCO3)CC1 (configuration not stated)	39	0.6	2.2	0.9	12
O=C(COc1ccc(Br)cc1)N1CCOCC1	x	x	1	x	x
CCS(=O)(=O)N1Cc2ccccc2CC1C(=O)Nc1ccc(NC(C)=O)cc1 (configuration not stated)	48	0.5	1.6	0.9	13
COc1ccc(C2c3c(oc4ccccc4c3=O)C(=O)N2Cc2ccncc2)cc1 (configuration not stated)	59*	0.4	0.8	0.6	41
O=C(CCNc1cccc(Cl)c1)c1cccs1	13	0.9	-1.9	0.6	36
Cc1ccc(C)n1-c1ccc(C(=O)O)cc1	56*	0.4	0.12	1	0
N#Cc1ccc(CSc2nnc(Nc3ccccc3)s2)cc1	-9	1.1	-1.4	1.1	-9
OCCn1c(SC2CCCCC2)nc2ccccc21	16	0.8	0.51	0.6	39
COc1cccc(-c2nn3c(-c4cccc(C)c4)nnc3s2)c1	76*	0.2	-1.9	0.1	89*
CCOC(=O)c1ccc(N2C(=O)CC(NC3CCN(C(=O)c4cccc(Cl)c4)CC3)C2=O)cc1 (configuration not stated)	33	0.7	0.9	0.7	34
COc1cccc(C2=CC(c3ccccc3)n3nnnc3N2)c1 (configuration not stated)	79*	0.2	x	0.2	82*
COc1ccc(N(CC(=O)N2CCc3ccccc3C2)S(=O)(=O)c2c(C)nn(C)c2C)cc1	64*	0.4	0.062	0.1	91*
Cc1cccc(N2CCN(C(=O)C3CCN(c4nnc(-n5cccc5)s4)CC3)CC2C)c1 (configuration not stated)	37	0.6	-2	0.7	34
CSCCC(NS(=O)(=O)c1ccc2ccccc2c1)C(=O)O (configuration not stated)	12	0.9	0.21	1.1	-10
CCC(Sc1nc2c(cnn2-c2ccc(Cl)cc2)c(=O)[nH]1)C(=O)OC (configuration not stated)	29	0.7	-0.28	1	4
CCOCCCNS(=O)(=O)c1ccc(NC(=O)N2c3ccccc3Sc3ccccc32)cc1	92*	0.1	-0.83	0.5	46
Cc1n[nH]c(C)c1C(=O)CC1(O)C(=O)N(CCc2ccccc2)c2ccc(Cl)cc21 (configuration not stated)	95*	0.1	-1.1	0	99*
Fc1ccc(NC(=S)N2CCCc3ccccc32)cc1	7	0.9	-1.1	0.6	40
Cc1ccc(Oc2ccc(NC(=O)CCC(=O)OCC(=O)c3cccs3)cc2)cc1C	-1	1	0.062	0.9	7
CC1CN(CCc2ccccc2)c2nc3c(c(=O)[nH]c(=O)n3C)n2C1 (configuration not stated)	57*	0.4	1.2	0.3	74*
O=C(NC(=O)N1CCN(c2cccc(Cl)c2)CC1)c1ccccc1	19	0.8	0.2	0.8	18
CCOC(=O)C1CCN(S(=O)(=O)c2cccc(-c3cn4ccccc4n3)c2)CC1	38	0.6	0.94	0.7	32
